Bioassay records from PubChem.
An excerpt weighted towards active compounds, which were near 0.92% of everything screened.
CIT2 TOR yeast – modulators of CIT2-GFP expression in yeast, primary screen, S. cerevisiae, GFP fusion, multiplex flow cytometry, MLPCN library; S. cerevisiae CIT2-GFP strain, 3 h; 100 means same as DMSO wells; GFP response vs DMSO, % at 10 µM; 0.065% of 320,000 active;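 active = GFP response relative to DMSO above a set limit, near the screen mean plus 3 SD, cut at about 150% in these data; inconclusive = Fewer than 70 cells measured for a yeast strain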;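 also: ratio of well median GFP fluorescence to mean of DMSO wells on the plate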
AGP1 TOR yeast – modulators of AGP1-GFP expression in yeast TOR pathway, primary screen, cell-based, multiplex flow cytometry, S. cerevisiae, MLPCN library; AID 2066, 2009; GFP response vs DMSO, % at 10 µM; 0.02% of 320,000 active; 3 h; GFP as percent of DMSO wells;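 active = GFP response relative to DMSO above a set limit, near screen average plus 3 SD, cut at about 150% in these data; inconclusive = fewer than 70 cells counted for the yeast strain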;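 also: median GFP channel fluorescence of the gated AGP1 strain per well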
LAP4 TOR yeast – modulators of LAP4-GFP expression in yeast, primary screen, S. cerevisiae, multiplex flow cytometry, MLPCN library. 3 h; median GFP as percent of DMSO wells. GFP response vs DMSO, % at 10 µM. 0.34% of 320,000 active;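 active = GFP response vs DMSO above a set limit, about the screen mean plus 3 SD, cut at about 150% in these data; inconclusive = under 70 cell events counted for the yeast strain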
MEP2-GFP yeast – modulators of MEP2-GFP levels in yeast, primary screen, S. cerevisiae, multiplex flow cytometry, MLPCN library; S. cerevisiae MEP2-GFP strain, 3 h; 100% = DMSO control level; GFP response vs DMSO, % at 10 µM; 0.51% of 330,000 active;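 active = GFP response versus DMSO above a set limit, roughly screen mean plus 3 SD, cut at about 180% in these data; inconclusive = fewer than 70 cells counted for a yeast strain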;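 also: median GFP fluorescence of the barcode-gated MEP2-GFP cells per well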
RPL19A TOR yeast – RPL19A-GFP expression modulators in yeast, primary screen, cell-based, S. cerevisiae, multiplex flow cytometry, MLPCN. S. cerevisiae RPL19A-GFP strain, 3 h; hits give low values. percent response vs DMSO, % at 10 µM. 0.3% of 330,000 active;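 active = percent response vs DMSO below 50%; inconclusive = fewer than 70 events counted for the yeast strain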;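 also: median channel GFP fluorescence of the barcoded RPL19A-GFP strain; ratio of sample median GFP to plate DMSO average so 100% = DMSO; lower means less RPL19A-GFP as with rapamycin TOR inhibition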
* hit, by the source's call; [ ] = dose if it differs, or a comment.

O=C(NCC(=O)N1CCCC1)c1cccs1 was read as CIT2 TOR yeast 145, AGP1 TOR yeast 120, LAP4 TOR yeast 152*, MEP2-GFP yeast 174 and RPL19A TOR yeast 111.
Screening O=C(NC1=NCCS1)c1cccc(Br)c1 returned CIT2 TOR yeast inconclusive, AGP1 TOR yeast 17, LAP4 TOR yeast 108, MEP2-GFP yeast 185*[may fluoresce violet] and RPL19A TOR yeast 66.
O=S(=O)(c1ccc(N2CCC(c3ccc(Cl)cc3)=N2)cc1)N(CCO)CCO was read as CIT2 TOR yeast inconclusive, AGP1 TOR yeast 18, LAP4 TOR yeast 91, MEP2-GFP yeast 230*[may fluoresce violet] and RPL19A TOR yeast 55.
Cn1ncc(Cl)c1C(=O)NC1CCCC1 was read as CIT2 TOR yeast 103, AGP1 TOR yeast 103, LAP4 TOR yeast 103, MEP2-GFP yeast 106 and RPL19A TOR yeast 101.
`O=C(COc1coc(CN2CCc3ccccc3C2)cc1=O)Nc1ccc(F)cc1F` gave CIT2 TOR yeast 100, AGP1 TOR yeast 107, LAP4 TOR yeast 103, MEP2-GFP yeast 96 and RPL19A TOR yeast 95.
`CCc1ccc(/C=C2\CN(CC)Cc3c2nc2ccccc2c3C(=O)O)cc1` gave CIT2 TOR yeast inconclusive, AGP1 TOR yeast 20, LAP4 TOR yeast 102, MEP2-GFP yeast 453*[may fluoresce violet] and RPL19A TOR yeast 65.
For Cc1nn(CC(=O)NCc2cccs2)c(=O)c2nn(-c3ccccc3)c(C)c12 the results were CIT2 TOR yeast 101, AGP1 TOR yeast 107, LAP4 TOR yeast 106, MEP2-GFP yeast 101 and RPL19A TOR yeast 104.
`CCOC(=O)C1=C(COC(=O)CNC(=O)c2ccc(C(C)(C)C)cc2)NC(=O)NC1C` (stereo unspecified) gave CIT2 TOR yeast 92, AGP1 TOR yeast 104, LAP4 TOR yeast 102, MEP2-GFP yeast 99 and RPL19A TOR yeast 97.
CN(C)c1ccc(N=Cc2nc(-c3ccccc3)oc2O)cc1 was read as CIT2 TOR yeast 93, AGP1 TOR yeast 88, LAP4 TOR yeast 72, MEP2-GFP yeast 84 and RPL19A TOR yeast 84.
`Cc1nc(SCC(=O)NCc2ccco2)c2c3c(sc2n1)CCCC3` gave CIT2 TOR yeast inconclusive, AGP1 TOR yeast 39, LAP4 TOR yeast 106, MEP2-GFP yeast 183*[may fluoresce violet] and RPL19A TOR yeast 56.
Screening CCOC(=O)COc1cccc(C2NC(=O)c3ccccc3O2)c1 (stereo unspecified) returned CIT2 TOR yeast 100, AGP1 TOR yeast 103, LAP4 TOR yeast 94, MEP2-GFP yeast 103 and RPL19A TOR yeast 104.
N#Cc1cc2c(=O)n3ccccc3nc2n(Cc2cccnc2)c1=O was read as CIT2 TOR yeast inconclusive, AGP1 TOR yeast 19, LAP4 TOR yeast 81, MEP2-GFP yeast 188*[may fluoresce violet] and RPL19A TOR yeast 41*[may fluoresce violet].
For Cc1c(C)c2ccc(OCC(=O)NCCCn3ccnc3)cc2oc1=O the results were CIT2 TOR yeast 91, AGP1 TOR yeast 16, LAP4 TOR yeast 84, MEP2-GFP yeast 138 and RPL19A TOR yeast 48*.
COc1ccccc1C(=O)CSc1ccccn1 was read as CIT2 TOR yeast 107, AGP1 TOR yeast 101, LAP4 TOR yeast 109, MEP2-GFP yeast 106 and RPL19A TOR yeast 100.
For O=C(Nc1nc(-c2ccc(Cl)s2)cs1)c1cccs1 the results were CIT2 TOR yeast 86, AGP1 TOR yeast 94, LAP4 TOR yeast 153*, MEP2-GFP yeast 97 and RPL19A TOR yeast 95.
COc1ccc(CNC(=O)N2CCN(c3ccc(F)cc3)CC2)cc1Cl was read as CIT2 TOR yeast 103, AGP1 TOR yeast 103, LAP4 TOR yeast 107, MEP2-GFP yeast 110 and RPL19A TOR yeast 102.
CC(=O)Nc1ccc(S(=O)(=O)NCCc2cn3nc(C)c(C)nc3n2)cc1 was read as CIT2 TOR yeast 96, AGP1 TOR yeast 104, LAP4 TOR yeast 97, MEP2-GFP yeast 93 and RPL19A TOR yeast 97.
CN(C)/C=C/C(=O)c1cnc(-c2ccccc2)s1 was read as AGP1 TOR yeast 15, LAP4 TOR yeast 156*[may fluoresce violet], MEP2-GFP yeast 106 and RPL19A TOR yeast 62.
For COc1ccc(-n2nc3c(N4CCC(C(=O)NCc5cccc(C)c5)CC4)nnc(C)c3c2C)cc1 the results were CIT2 TOR yeast inconclusive, AGP1 TOR yeast inconclusive, LAP4 TOR yeast 59, MEP2-GFP yeast 235*[may fluoresce violet] and RPL19A TOR yeast 52.
Screening CCC(c1nnnn1CCc1ccccc1)N(Cc1ccco1)Cc1cc2cccc(C)c2[nH]c1=O (stereo unspecified) returned CIT2 TOR yeast 105, AGP1 TOR yeast 107, LAP4 TOR yeast 108, MEP2-GFP yeast 111 and RPL19A TOR yeast 107.
Screening O=C(C1CCN(S(=O)(=O)c2cccc3nonc23)CC1)N1CCCCC1 returned CIT2 TOR yeast inconclusive, AGP1 TOR yeast inconclusive, LAP4 TOR yeast inconclusive, MEP2-GFP yeast inconclusive and RPL19A TOR yeast 17*[may fluoresce violet].
COc1ccc2oc(C(=O)OCC(=O)N(C)CC(=O)Nc3ccc(C)cc3)c(C)c2c1 was read as CIT2 TOR yeast 108, AGP1 TOR yeast 110, LAP4 TOR yeast 98, MEP2-GFP yeast 99 and RPL19A TOR yeast 99.
`COc1ccc(NC(=O)CSc2nc3ccccc3c3nc4ccccc4n23)cc1` gave CIT2 TOR yeast inconclusive, AGP1 TOR yeast inconclusive, LAP4 TOR yeast 61, MEP2-GFP yeast 124 and RPL19A TOR yeast 24*[may fluoresce violet].
Cc1nnc(SCC(=O)Nc2c(C)n(C)n(-c3ccccc3)c2=O)n1Cc1ccccc1 was read as CIT2 TOR yeast 94, AGP1 TOR yeast 93, LAP4 TOR yeast 94, MEP2-GFP yeast 92 and RPL19A TOR yeast 87.
For COc1cc(/C=C(\C#N)C(=O)NCC2CCCO2)ccc1OCCC(C)C (stereo unspecified) the results were CIT2 TOR yeast 98, AGP1 TOR yeast 105, LAP4 TOR yeast 113, MEP2-GFP yeast 99 and RPL19A TOR yeast 99.
Cc1ccc(C(=O)NCC(c2ccc(F)cc2)N2CCOCC2)s1 (stereo unspecified) was read as CIT2 TOR yeast 98, AGP1 TOR yeast 97, LAP4 TOR yeast 95, MEP2-GFP yeast 96 and RPL19A TOR yeast 94.
Oc1c(Br)cc(Br)cc1/C=N/c1nc2c(s1)CCCC2 was read as CIT2 TOR yeast inconclusive, AGP1 TOR yeast 15, LAP4 TOR yeast 103, MEP2-GFP yeast 90 and RPL19A TOR yeast 47*[may fluoresce violet].
Screening Cc1cc(=O)oc2cc(NC(=O)CCOc3ccccc3)ccc12 returned CIT2 TOR yeast inconclusive, AGP1 TOR yeast inconclusive, LAP4 TOR yeast 61, MEP2-GFP yeast 255*[may fluoresce violet] and RPL19A TOR yeast 38*[may fluoresce violet].
